# According to PubChem BioAssay (Tox21):
# Several values for one entry are separate records, joined by “and”; a condition that tells them apart may be missing. Equal values may be shown once. Results filed as inconclusive are left out. Where a call stands in place of a potency, no number is given. Activity calls are given as the source filed them. The call rests on the fitted dose curve.
# Assay: qHTS assay to identify small molecule agonists of H2AX - cell viability counter screen (AID 1224847); further: nearly all actives have a fitted effect of over 30% in size
# Conditions: CHO-K1 viability, CellTiter-Glo luminescence, 3 h; series mostly up to 154 µM
# Summary of the method: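 Viability of CHO-K1 (wild type) cells after 3 hr compound exposure was measured by CellTiter-Glo luminescence.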
# Potency means the concentration at half of the fitted maximal effect.
row,Structure (SMILES),Potency
1,COC(C)COC(C)COC(C)CO (stereo unspecified),inactive
2,Cc1cccc([N+](=O)[O-])c1C,inactive
3,CCC(C)c1ccccc1O (stereo unspecified),inactive
4,Brc1cc(Oc2cc(Br)c(Br)c(Br)c2Br)c(Br)c(Br)c1Br,inactive
5,Nc1ncn([C@@H]2O[C@H](CO)[C@@H](O)[C@H]2O)c(=O)n1,inactive
6,OC(CCl)CCl,inactive
7,Cc1ccc2c(n1)Oc1ccc(C(C)C(=O)OCC(=O)N(C)C)cc1C2 (stereo unspecified),inactive
8,O=C(/C=C/c1ccccc1)OCc1ccccc1,inactive
9,Clc1nc(Cl)c(Cl)c(Cl)c1Cl,inactive
10,O=C(Nc1ccc(Cl)cc1)Nc1ccc(Cl)c(Cl)c1,22.5 µM (active) and 28.4 µM (active) and 22 µM (active)
11,CC(C)Oc1ccc2c(=O)c(-c3ccccc3)coc2c1,inactive
12,Cc1[nH]c(=O)c(C#N)cc1-c1ccncc1,inactive
13,CCCCC/C=C/C=C/C=O,inactive
14,c1ccncc1,inactive
15,CCCCC(CC)COCC1CO1 (stereo unspecified),inactive
16,O=[N+]([O-])c1ccc2c(c1)Cc1ccccc1-2,inactive
17,CC(C)OB(OC(C)C)OC(C)C,inactive
18,CC(CCC(=O)O)(c1ccc(O)cc1)c1ccc(O)cc1,inactive
19,CCCCc1oc2ccccc2c1C(=O)c1cc(I)c(OCCN(CC)CC)c(I)c1,80.7 µM (active) and 43.8 µM (active)
20,CC(C)(C)NC(=O)[C@H]1CC[C@H]2[C@@H]3CC[C@H]4NC(=O)C=C[C@]4(C)[C@H]3CC[C@]12C,inactive
21,C[C@]12CC[C@H]3[C@@H](CCC4=CC(=O)CC[C@@]43C)[C@@H]1CC[C@@H]2C(=O)CO,inactive
